# Among all 48,000 compounds or so, about 13,000 (27%) showed an effect of 50% or more. The list shows a part of the results.
# Test system: Wolbachia pipientis
# Assay: Anti-Wolbachia Cell-Based Screen
# Format: functional
# Set-up: scale not given: in the data most compounds retested in dose-response had high values
# Conditions: 5 µM
row,Structure (SMILES),Percent Effect
1,COCC(=O)N1CCc2nc(C(=O)N(C)C)sc2CC1,-18.32%
2,c1coc(CN2Cc3nccn3CC(Cn3cncn3)C2)c1 (stereo not given),1.02%
3,CN1CCC(c2cccc(Cc3ccccc3)n2)CC1,111.8%
4,Cc1nc2ccccc2c(=O)n1CCC(=O)N1CCNC(=O)C1,-8.423%
5,c1cnc(N2CCCn3c(nnc3Cn3cccn3)C2)nc1,3.271%
6,CCc1cnc(N)nc1N1CCCC2(CCOCC2)C1,7.215%
7,Cc1nn(C)c(C)c1CN(C)C(=O)C1COc2ccccc2C1 (stereo not given),-11.47%
8,O=C(CCn1ccc2ccc(Br)cc21)/N=c1\[nH]nc(C2CCCO2)s1 (stereo not given),100.3%
9,CC1CCN(c2ccc(CNC(=O)NCCn3ccnc3)cn2)CC1,0.6283%
10,Cc1nc(C(C)(C)C)sc1C(=O)NCCn1cccn1,3.617%
11,COc1ccc(C)cc1-n1cnnc1C1CC(=O)N(C)C1 (stereo not given),6.21%
12,CC(C(=O)N1CCCN(c2ccc(C#N)cc2)CC1)n1cccn1 (stereo not given),143.8%
13,Cc1nn(C)c(C)c1CCC(=O)N(C)Cc1ccc2nsnc2c1,27.84%
14,CC(C)c1nc2n(n1)CC(NCc1nnc(C(C)C)o1)CC2 (stereo not given),2.327%
15,Cc1ncccc1C(=O)NC1(c2cccc(F)c2)CCOCC1,-2.77%
16,O=C(O)C(F)(F)F.O=C(c1ccco1)N1C[C@@H]2OCCN(c3ncccn3)[C@@H]2C1,113.8%
17,COc1ccccc1-c1nnc([C@H]2CCN(C(=O)C3CC3)C2)o1,-2.817%
18,Cc1cnn(CC2CCCCN2C(=O)c2ccc3[nH]nnc3c2)c1 (stereo not given),-1.412%
19,CCCN(C)S(=O)(=O)NC(=O)c1ccc(CC)o1,14.97%
20,CS(=O)(=O)NCc1cncc2c1CCN(C(=O)c1cccnc1)C2.Cl.Cl,94.15%
21,COCC1c2nnn(CC3CC3)c2CCN1C(=O)c1cc(C)[nH]c1C (stereo not given),-16.52%
22,Cc1c(-c2ccccc2)ncn1CC(c1cccnc1)N1CCOCC1 (stereo not given),2.3%
23,O=C(CO)N1CCC(c2ccnc(Nc3cc(C(F)(F)F)ccn3)n2)C1 (stereo not given),149.1%
24,CCn1nc(C)c(C(C)NC(=O)c2cccc(NCC(=O)O)c2)c1C (stereo not given),-10.01%
25,Cc1ccc(C)c(OCCN2CCC(N3CCNC3=O)CC2)c1,-4.141%
26,Cn1cnnc1S(=O)(=O)C1CCN(C(=O)c2ccco2)CC1,9.772%
27,Cc1nc(N(C)C)nc2c1COCC21CCN(C(=O)C2CC2)C1 (stereo not given),112%

row,Structure (SMILES),Percent Effect
1,Cc1cc(NC(=O)C(C)Nc2cccc(COCc3ccco3)c2)no1 (stereo not given),96.95%
2,COCC1c2c(cnn2CC2CC2)CCN1Cc1ccc(OC)cc1 (stereo not given),-7.562%
3,Cn1nc2c(c1NC(=O)c1cccs1)CCC2,116%
4,O=C(c1ccncc1)N1CCCn2nnc(Cn3cccn3)c2C1,4.632%
5,CS(=O)(=O)N1CC(c2ncn3ccccc23)C1,16%
6,N#CCCCn1cnc2c(F)cc(Br)cc2c1=O,100.3%
7,O=C(O)C(F)(F)F.O=C(c1cnccn1)N1CCc2ncnc(-c3cccnc3)c2CC1,-7.804%
8,CNC(=O)c1cccc(C2CNCCN2C(C)=O)c1 (stereo not given),-19.14%
9,Cc1cc(C)c2cc(CNC(C)C)c3nn(C)c(=O)n3c2c1,117%
10,CCn1nc(C)c(CN(Cc2ccccn2)Cc2ccccc2Cl)c1C,105.5%
11,O=C(c1cncc(Br)c1)N1CCC(O)(Cn2ccc3ccncc32)CC1,-1.363%
12,CC(NC(=O)NCc1ccc(Cl)s1)c1ccccn1 (stereo not given),3.359%
13,O=C(C[C@H]1[C@H]2CN(C(=O)c3cccnc3)C[C@@H]12)Nc1cccnc1,-0.113%
14,CC(=O)N1CCN(c2cc(N(C)C)cnn2)CC1,5.157%
15,Cc1ccccc1OCC(=O)NCC(c1ccc(N(C)C)cc1)N(C)C (stereo not given),129.5%
16,COc1ccc(Cc2nnc(SC)o2)cc1OC,-1.582%
17,COc1ccc(-n2nc(C3CC3)nc2CCn2cnnn2)cc1,-7.711%
18,NC(=O)c1cc(-c2cccc(C(=O)O)c2)cs1,7.533%
19,CNC(=O)c1cccc(NC(=O)c2ccnc(N(C)C)c2)c1C,-1.756%
20,CN(C)S(=O)(=O)N1CC[C@]2(C[C@@H](OCC3CC3)CO2)C1,9.447%
21,CCOc1ccccc1NC(=O)NCc1ccoc1,6.288%
22,O=C(O)[C@@H]1CN(C(=O)Cc2ccccc2Cl)C[C@H]1C1CC1,117.2%
23,Cn1cc(N2C(=O)C[C@@H]3[C@@H]2CCN3C(=O)c2ccco2)cn1,-4.812%
24,Cc1noc(C)c1C(=O)NCCN1CCN(S(C)(=O)=O)CC1,1.414%
25,CC(=O)c1cc(CN2CCCC2c2nc3ccc(C)cc3[nH]2)cs1 (stereo not given),-31.75%
26,O=C(O)c1ccc(CC2CCN(Cc3ccc(-c4cc[nH]n4)o3)C2)cc1 (stereo not given),103.3%
27,CCn1ncc2c1CN(CCc1cccc(Cl)c1)CC2COC.O=C(O)C(F)(F)F.O=C(O)C(F)(F)F (stereo not given),128.6%

row,Structure (SMILES),Percent Effect
1,COc1c(C2CCCN2C(=O)c2cnc(C)cn2)c(C)nn1C (stereo not given),86.16%
2,CC1CN(C)c2ccccc2CN1C(=O)c1cnsn1 (stereo not given),-24.53%
3,Cc1cc(CN2CCOC(CN(C)c3cccnn3)C2)no1 (stereo not given),-1.412%
4,O=C(NCc1cc[nH]n1)NCC(O)c1ccc(F)cc1F (stereo not given),2.33%
5,COc1cccc(OC2CN(C(=O)c3cc(CC(C)C)nn3C)C2)c1,-45.28%
6,O=S(=O)(Nc1cnc(N2CCCC2)nc1)c1ccc(F)cc1F,5.953%
7,CN(CCNC(=O)Nc1ccn(C)n1)Cc1ccc(F)cc1,87.45%
8,CNC(=O)c1cccc(C2CNCCN2C(=O)c2ccn(C)n2)c1 (stereo not given),140.8%
9,O=c1ccc2c([nH]1)CCN(S(=O)(=O)c1ccc3c(c1)CCCC3)C2,-15.49%
10,CCCc1cc(C(=O)N2CCC3(CCCN(CCO)C3=O)C2)cs1 (stereo not given),-0.6433%
11,Cc1ccccc1SCC(=O)Nn1cnnc1,-2.526%
12,Cc1cc(NC(=O)CN2CCc3nn(C)c(=O)cc3C2)no1,-3.841%
13,COCC1CN(C(=O)c2ccco2)Cc2cn(C)nc21.O=C(O)C(F)(F)F (stereo not given),-0.009633%
14,c1nc2onc(C3CC3)c2cc1-c1nnc(C2CC2)o1,-6.537%
15,CN(C)CC1CN(c2ncnc3[nH]ccc23)CCO1 (stereo not given),4.502%
16,Cc1oc(-c2ccsc2)nc1CN1CC[C@@H]2CCCC[C@H]2C1,16.57%
17,CC(C)CNC(=O)N1CCC2(CC1)OC(C(N)=O)Cn1ccnc12.O=C(O)C(F)(F)F (stereo not given),99.99%
18,Cc1ccnc(NC(=O)c2ccc(Cl)o2)c1,-0.2777%
19,Cc1ccc(CNC2CCc3[nH]c(=O)ccc3C2)cc1C.O=C(O)C(F)(F)F (stereo not given),104.8%
20,CC(=O)Nc1nc(CN2CCn3c(nnc3C3CC3)C2)cs1,-1.677%
21,CC(C)c1cc(-c2nn3c(C(C)C)nnc3s2)[nH]n1,-17.87%
22,O=C(CC1CC1)N1CCCn2nnc(CNc3ncccn3)c2C1,92.45%
23,CCn1c(=O)n(CC)c2cc(S(N)(=O)=O)ccc21,88.83%
24,COc1ccc(C2CCCN2c2cnccn2)c(OC)c1 (stereo not given),8.264%
25,CCOc1nnc(CN(CC)CC(=O)NC(C)C)s1,101.2%
26,Cc1ccc2[nH]c(C(=O)NCCCn3ccnn3)c(C)c2c1,-11.21%
27,CCc1nc(CN(C)CC(c2cccs2)N2CCOCC2)no1 (stereo not given),-2.837%

row,Structure (SMILES),Percent Effect
1,CN(C)C(=O)N1C[C@@H]2CC[C@H](C1)N(Cc1ccc3nsnc3c1)C2,-1.823%
2,Cc1nc(NC(=O)CN2C(=O)c3ccccc3NC2C(C)C)sc1C (stereo not given),126.1%
3,CCN(CCc1nccs1)C(=O)c1ncoc1C,-4.771%
4,CC(C)(C)CC(=O)N1CC[C@H]2NC(=O)N(Cc3ccccc3)C(=O)[C@H]21,-1.242%
5,CCS(=O)(=O)N1C[C@H]2CN(Cc3cccc(C)c3)C(=O)[C@H]2C1,103%
6,CN(Cc1ccco1)c1ccc(-c2nccn2C)nn1,-4.631%
7,O=C(NCCCN1CCOCC1)c1ccnc(OCc2ccccc2)c1,13.78%
8,CCOCC1c2c(ncn2C(C)C)CCN1C(C)C.O=C(O)C(F)(F)F.O=C(O)C(F)(F)F (stereo not given),0.9894%
9,Cc1ccc(-c2ccnc(N[C@H]3COC[C@@H]3N3CCCC3)n2)c(C)n1,-11.11%
10,OCc1ccc(-c2nccn2CCC2=CCCCC2)o1,-8.705%
11,CC(C1CC1)N(CC(=O)NCC(F)(F)F)C1CC1 (stereo not given),-3.588%
12,O=C(CCn1ccc2ccccc21)N1CCC(Nc2cccnc2)CC1,-9.935%
13,CS(=O)(=O)CCN(Cc1cccc(O)c1)C1CCC(O)CC1 (stereo not given),-5.154%
14,CCC1c2cccn2CCN1C(=O)c1ccc2nonc2c1 (stereo not given),-3.198%
15,CS(=O)(=O)N1CCN(C(=O)c2ccco2)[C@H]2CS(=O)(=O)C[C@H]21,-4.132%
16,O=C(c1c2c(N3CCOCC3)ncnc2n2ccccc12)N1CCCC1,-0.1651%
17,Cn1cc(-c2cnc3n2CCC32CCN(S(=O)(=O)C3CC3)CC2)cn1.O=C(O)C(F)(F)F,2.089%
18,COc1cc([C@@H]2N[C@H](c3nccs3)Cc3ccsc32)cc(OC)c1OC,111.7%
19,CCn1cc(CN2CCC(O)(Cn3ccc4ncccc43)CC2)cn1,79.32%
20,Cc1nnc(N2C[C@@H](Oc3ccccn3)[C@H]3OCCC[C@H]32)s1.O=C(O)C(F)(F)F.O=C(O)C(F)(F)F,-5.034%
21,Cc1nn(C)cc1-c1cncn1CCN(C)C1CCCC1.Cl,82.1%
22,COc1cccc(CNc2nc(C)cc(C)n2)c1OC,34.66%
23,COc1ccc2nc(C3CC3)cc(C(=O)NCCc3nnc[nH]3)c2c1,-12.63%
24,CC(C)NC(=O)C1CCc2nnc(CNC(=O)c3ccc(Cl)cc3Cl)n21 (stereo not given),98.13%
